The campaign covered roughly 85,000 compounds. About 5,100 (6%) were called active. The sample holds actives, similar compounds and a random draw of the others, so the mix is not that of the screen.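 The calls were made as follows: active = viability at or below 40%; inactive = viability above 40%.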

A short description of the test: proliferation blockers of H69AR lung cancer cells, primary screen, cell-based, human, 86K library (AID 598).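 Also: multidrug resistant small cell line overexpressing MRP-1 efflux transporter; 100% = mean luminescence of untreated control wells.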 The note with it: H69AR lung tumor viability, ATP luminescence, 72 h; at 10 µM; stronger effect = lower value.
As to `COC(=O)c1cccc(N(C(=O)c2ccco2)C(C(=O)NC2CCCC2)c2ccco2)c1` (stereo not drawn), the viability is 32.4% (active).
As for `CCOCCn1c(C(C)C)nc2ccccc21`, the viability is 102% (inactive).
As to `CCCCNC(=O)CSc1nccn1Cc1ccccc1`, the viability was 99.2% (inactive).
Regarding `COc1ccc(Nc2oc(-c3ccccc3Cl)nc2C#N)cc1`, the viability is 14.3% (active).
To `CC(C)(C)c1cc(=O)n2c(nc3ccccc32)[nH]1` belongs 75.5% (inactive); to `O=C1NC(c2cc3c(cc2Cl)OCO3)Oc2ccccc21` (stereo not drawn), 32.9% (active); to `O=C(COC(=O)C12CC3CC(CC(C3)C1)C2)NCc1ccco1`, 83.8% (inactive).
As to `CC(C)Cc1nc(N2CCOCC2)c(C#N)c2c1CCC2`, the viability was 89.6% (inactive).
For `O=C(NCc1ccco1)c1nc(-c2ccccc2)n(-c2ccccc2)n1`, the viability is 75% (inactive).
For `COCC(=O)Nc1ccc(Br)cc1`, the viability was 101% (inactive).
Turning to `Cc1ccc(N(CC(=O)Nc2cccc(N(C)S(C)(=O)=O)c2)S(C)(=O)=O)cc1`, the viability was 85.4% (inactive).
On to `O=C(O)CSCC(=O)Nc1cccc(C(F)(F)F)c1`, for which the viability is 96.6% (inactive).
As to `Cc1onc(-c2ccccc2Cl)c1C(=O)OCC(=O)c1ccccc1`, the viability is 97% (inactive).
`COC(=O)c1ccc(CSc2ccc3nnc(-c4ccccc4)n3n2)o1`: the viability is 71.6% (inactive).
As to `CCSc1nnc(NC(=O)c2ccc(C)cc2)s1`, the viability was 103% (inactive).
As for `CNc1nc(SC)nc(N(C#N)CC(=O)OC)n1`, the viability was 92.4% (inactive).
As to `CC(C)Oc1ccc(Oc2ccc(C(F)(F)F)cn2)cc1`, the viability was 98.7% (inactive).
Consider `O=C(Cn1cnc2c(cnn2-c2ccccc2)c1=O)NCc1ccccc1`, for which the viability is 30.8% (active).
Then `CCCc1nc2ccccc2c(C(=O)OCC(=O)c2ccc3c(c2)NC(=O)CO3)c1CC`, with 43.2% (inactive); and `COC(=O)c1ccc(N(CC(=O)NC2CCCC2)C(=O)CNC(=O)c2ccco2)cc1`, with 94.9% (inactive).
As for `COc1ccc(N2CCN(C(c3cc4ccc(C)cc4[nH]c3=O)c3nnnn3C3CCCC3)CC2)cc1` (stereo not drawn), the viability was 86.9% (inactive).
As for `COc1ccccc1-n1nnnc1S(=O)(=O)Cc1ccc(Cl)cc1`, the viability was 1.36% (active).
Take `COc1cccc(NC(=O)CN(C)S(=O)(=O)c2ccc(C)cc2)c1`: the viability was 89.9% (inactive).
Take `COC(=O)c1cc(Cl)c(NC(=O)c2ccco2)cc1OC`: the viability was 94% (inactive).
In the case of `CN1C(=O)C(CC(N)=O)N(NC(=O)c2ccc(Cl)cc2)C1=S` (stereo not drawn), the viability was 98% (inactive).
For the compound `Oc1c(C(c2ccccn2)N2CCOCC2)ccc2cccnc12` (stereo not drawn), the viability is 79.3% (inactive).
For the compound `Cc1cc(C)cc(N(CC(=O)NCC2CCCO2)S(=O)(=O)c2c(C)noc2C)c1` (stereo not drawn), the viability is 92.5% (inactive).
As for `CC(=O)c1sc(NC(=O)c2ccc(C)cc2)nc1C`, the viability is 80% (inactive).
With `O=C(NCC(=O)N(Cc1cccs1)C(C(=O)NC1CCCCC1)c1ccco1)c1cccs1` (stereo not drawn), the viability is 82.2% (inactive).
For the compound `Cc1cccc(-n2nc3c(c2NC(=O)c2ccc(Br)o2)CSC3)c1C`, the viability was 59.7% (inactive).
Regarding `COc1ccccc1NC1=NC(c2ccc(Cl)cc2)N=C(N)N1` (stereo not drawn), the viability was 19.5% (active).
Take `COc1ccc(N2CCN(Cc3ccc(Br)s3)CC2)cc1`: the viability was 65.6% (inactive).
Regarding `O=C(/C=C/c1ccc(Cl)cc1Cl)c1cccnc1`, the viability is 0.85% (active).
To `O=C(NC1=NCCS1)c1ccc(Cl)s1` belongs 93.3% (inactive); to `COc1ccc2c(c1)CCc1c(C(=O)N3CCc4ccccc4C3)noc1-2`, 94.9% (inactive).
For the compound `Cc1cc(NC(=O)CCC(=O)N(CC(=O)NCC2CCCO2)c2ccccc2C)no1` (stereo not drawn), the viability is 100% (inactive).
Consider `C/C(=N\NS(=O)(=O)c1ccc(Br)cc1)c1cccs1`, for which the viability was 110% (inactive).
Take `Cc1nnc(C)n1/N=C/c1ccc(C(C)C)cc1`: the viability was 106% (inactive).
With `CCCCCN1CC(O)=C(c2ccccc2)C1=N`, the viability is 88.7% (inactive).
Consider `CCOc1cccc(-n2nnnc2-c2ccc(OC)cc2)c1`, for which the viability is 15.2% (active).
`C=C(C)COc1ccc(-c2n[nH]c(C)c2-c2ccccc2OC)c(O)c1`: the viability was 39.9% (active).
Turning to `O=C(NCCSCc1ccccc1)c1ccc(Cl)c(S(=O)(=O)N2CCOCC2)c1`, the viability is 72.6% (inactive).
For the compound `O=C(CSC1=Nc2ccccc2C2=NC(CC(=O)NCc3ccco3)C(=O)N12)NCc1ccco1` (stereo not drawn), the viability is 85.9% (inactive).
As for `Cc1nn(C(C)CC(=O)O)c(C)c1C` (stereo not drawn), the viability is 98.2% (inactive).
To `Cc1cnc(NC(=O)CSc2nnc(C)s2)s1` belongs 81.4% (inactive).
For `CC(C)N1C(=S)SC(C)(C)C1n1oc(=O)n(-c2ccc(Cl)c(Cl)c2)c1=O` (stereo not drawn), the viability is 97.1% (inactive).
To `COc1ccc(Nc2nc(=O)[nH]nc2C)cc1` belongs 95.5% (inactive); to `Cc1cc(C)n(-c2nnc(C)n2NC(=O)c2cccc(Cl)c2)n1`, 88.1% (inactive).
`Cc1cc2c(c(=O)n1Cc1ccco1)C(c1ccccc1)C(C#N)=C(N)O2` (stereo not drawn): the viability is 70% (inactive).
For `Cc1ccc(C)c(NC2=NCC(=O)N2c2ccc3c(c2)OCCO3)c1`, the viability is 100% (inactive).
As for `CCc1c(O)cc2n(c1=O)-c1ccccc1C2(C)C`, the viability is 91.5% (inactive).
`CSc1nc(-c2ccco2)nn1C(=O)CCc1ccccc1`: the viability was 94.3% (inactive).
Regarding `Cc1c(-c2ccccc2)nc(N)c(C#N)c1-c1cccs1`, the viability was 77% (inactive).
As for `O=C1Nc2c(Br)cc(Br)cc2C1(O)N1CCOCC1` (stereo not drawn), the viability is 31.2% (active).
Then `CC1CCN(C(=O)c2cc3nc(C4CC4)cc(C(F)(F)F)n3n2)CC1`, with 97.6% (inactive); and `CCOc1ccc(CN(Cc2ccco2)S(=O)(=O)c2ccc(-n3cnnn3)c(OC)c2)cc1`, with 66.6% (inactive).
Consider `O=C(CSc1nnc(-c2cccs2)n1-c1ccccc1)N1CCN(C(=O)c2ccco2)CC1`, for which the viability is 81.3% (inactive).
Regarding `COc1ccccc1N1CCN(Cc2nnnn2CCc2ccccc2)CC1`, the viability is 102% (inactive).
Then `CCC(CC)C(=O)N1CC(=O)Nc2ccc(Br)cc2C1c1ccccc1` (stereo not drawn), with 87% (inactive).
To `Cc1nc(NNC(=O)c2ccccc2)cc(-c2ccccc2)n1` belongs 91.7% (inactive); to `O=C(NC1CCC(O)CC1)c1ccc(S(=O)(=O)NCc2ccco2)cc1` (stereo not drawn), 96.7% (inactive).
Take `O=S(=O)(NN=C1CCCCCCC1)c1ccc(Br)cc1`: the viability was 88.9% (inactive).
Then `Cc1cccc(N(CC(=O)N2CCOCC2)S(C)(=O)=O)c1`, with 98% (inactive); and `COc1cccc2cc(C(C)N(CCCN3CCOCC3)C(=O)Nc3ccc(Cl)cc3)oc12` (stereo not drawn), with 31.7% (active).
With `CCCCOc1ccc(Cl)cc1CSc1nncn1N`, the viability is 94% (inactive).
Consider `COC(=O)C(NC(C)=O)(Nc1nc2c(s1)CCCC2)C(F)(F)F` (stereo not drawn), for which the viability was 91.5% (inactive).
As for `Cc1ccccc1-n1c(C)cc(/C=C2\NC(=O)NC2=O)c1C`, the viability is 85.6% (inactive).
`O=S(=O)(NC1CCCCC1)c1ccc(F)c2ccccc12`: the viability is 86.6% (inactive).
To `CC(OC(=O)CN1C(=O)C2CCCCC2C1=O)C(=O)Nc1ncc(Cl)cc1Cl` (stereo not drawn) belongs 101% (inactive).
Then `Cc1cccc(NC(=O)CN2CCCN(S(=O)(=O)c3ccc(Br)s3)CC2)c1`, with 35.9% (active).
As to `COC(=O)c1cc(OC)ccc1-c1ccc(OC)cc1`, the viability was 29.3% (active).
With `O=C(CN(c1ccccc1)S(=O)(=O)c1ccc(Cl)cc1)Nc1ccccc1C(=O)N1CCCC1`, the viability was 84.3% (inactive).
Take `Cc1ccc(C(=O)NCC2CCCO2)o1` (stereo not drawn): the viability was 93.7% (inactive).
On to `N#Cc1c(N)nc2c3c(sc(=N)c2c1N)NC(=O)CC3c1ccccc1Cl` (stereo not drawn), for which the viability is 113% (inactive).
As to `Cc1cccc(N2CCN(C(=O)C3CCN(S(=O)(=O)c4cnc[nH]4)CC3)CC2)c1C`, the viability was 93.6% (inactive).
`CCOc1ccc(C(O)Cc2nc3ccccc3n2C)cc1` (stereo not drawn): the viability is 96.6% (inactive).
For the compound `Cc1cc(C)n(-c2nc(SCC(=O)N3CCCC3)c3c4c(sc3n2)CCCC4)n1`, the viability is 57.6% (inactive).
In the case of `CCOC(=O)c1c(C)[nH]c(C(=O)COc2ccc3c(c2)OCO3)c1C`, the viability was 81.1% (inactive).
Turning to `COc1ccc(C)cc1S(=O)(=O)NCCc1ccccc1`, the viability is 96% (inactive).
`CCOC(=O)N1CCC(NC(=O)c2ccc3nc(N4CCOCC4)sc3c2)CC1`: the viability is 95.7% (inactive).
Consider `Cc1ccc2c(Cl)c(C(=O)NCCCn3ccnc3)sc2c1`, for which the viability was 88.9% (inactive).
As to `CCCc1nc2sc3c(c2c(=O)n1NC(=O)CCCl)CCCC3`, the viability is 36% (active).
To `COc1ccccc1CNS(=O)(=O)c1ccc(C)cc1` belongs 86.8% (inactive).
`O=C(OCc1nnc(-c2ccccc2)o1)c1ccc2c(c1)C(=O)N(CCc1ccccc1)C2=O`: the viability was 33.8% (active).
To `CCc1c(O)nc(SCC(=O)Nc2ccccc2)n(C(C)CC)c1=O` (stereo not drawn) belongs 74.6% (inactive); to `O=C(CCS(=O)(=O)c1ccccc1)Nc1nc2c(s1)CCCC2`, 17.5% (active).
For `COc1ccc(C(=O)Nc2ccc(F)cc2F)cc1`, the viability is 94.2% (inactive).
With `c1ccc(-n2nc3ccccc3n2)cc1`, the viability is 96% (inactive).
As for `Cc1ccc(Nc2nc(CSc3nnnn3-c3ccccc3)cc(=O)[nH]2)cc1`, the viability was 23.1% (active).
With `CN1CCN(CC(=O)Nc2sc3c(c2C#N)CCC(C(C)(C)C)C3)CC1` (stereo not drawn), the viability is 2.42% (active).
Regarding `CCOc1ccc(S(=O)(=O)NCC2CCCO2)cc1` (stereo not drawn), the viability was 97% (inactive).
As for `Cn1c(COc2ccc(Cl)cc2)nc2ccccc2c1=O`, the viability is 77.5% (inactive).
In the case of `Clc1cccc(N=C2NN=C(c3ccc4c(c3)OCCO4)CS2)c1`, the viability was 1.44% (active).
For `CC1(C)CC(=O)C=C(N2CCCC2)C1`, the viability was 95.2% (inactive).
As for `COc1ccc(-c2cn(-c3ccc(C)cc3)c(=O)n2CC(=O)Nc2ccc(OC)c(OC)c2)cc1`, the viability was 76.5% (inactive).
For `COC(=O)c1cccc(-n2[nH]nnc2=S)c1`, the viability is 87.1% (inactive).
In the case of `Cc1ccc(-n2ncc3c(=O)n(-c4ccc(C)c(C)c4)c(-c4ccco4)nc32)cc1`, the viability was 31.3% (active).
With `CCOc1cc(C(=S)N2CCOCC2)ccc1O`, the viability is 85.1% (inactive).

These data come from PubChem BioAssay AID598 (SRMLSC, 2007).
